Test results: PubChem BioAssay
Values without a mark were called inactive. Active and inactive are the calls of the source. Rule as the data show it, unless noted: active = inhibition above about 36%; inactive = the rest.

Experiments:
[1] = tested on: transactivating tegument protein VP16 (Human herpesvirus 1); assay: compounds suppressing VP16-driven luciferase signal – cell-based, luminescence, single concentration, counter-screen for SRC2 inhibitor project (AID 652007); settings: cell-based VP16 transactivation luciferase reporter, at 8.9 µM, stronger effect = higher value
[2] = molecular target: Nuclear receptor coactivator 2 (Homo sapiens) (UniProt Q15596); assay: inhibition of GAL4-SRC2 driven luciferase expression – cell-based, luminescence, HEK293, triplicate, confirmation (AID 652008;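 active = mean inhibition above 46.5%, the solvent-only control mean plus 3 SD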;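 also: 0% = DMSO-treated cells and 100% = Gossypol at 36 µM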); settings: HEK293 GAL4-SRC2 luciferase reporter, at 8.9 µM, stronger effect = higher value
Sequence of Nuclear receptor coactivator 2 (Homo sapiens) (Q15596 whole entry, looked up, the tested form may be a part): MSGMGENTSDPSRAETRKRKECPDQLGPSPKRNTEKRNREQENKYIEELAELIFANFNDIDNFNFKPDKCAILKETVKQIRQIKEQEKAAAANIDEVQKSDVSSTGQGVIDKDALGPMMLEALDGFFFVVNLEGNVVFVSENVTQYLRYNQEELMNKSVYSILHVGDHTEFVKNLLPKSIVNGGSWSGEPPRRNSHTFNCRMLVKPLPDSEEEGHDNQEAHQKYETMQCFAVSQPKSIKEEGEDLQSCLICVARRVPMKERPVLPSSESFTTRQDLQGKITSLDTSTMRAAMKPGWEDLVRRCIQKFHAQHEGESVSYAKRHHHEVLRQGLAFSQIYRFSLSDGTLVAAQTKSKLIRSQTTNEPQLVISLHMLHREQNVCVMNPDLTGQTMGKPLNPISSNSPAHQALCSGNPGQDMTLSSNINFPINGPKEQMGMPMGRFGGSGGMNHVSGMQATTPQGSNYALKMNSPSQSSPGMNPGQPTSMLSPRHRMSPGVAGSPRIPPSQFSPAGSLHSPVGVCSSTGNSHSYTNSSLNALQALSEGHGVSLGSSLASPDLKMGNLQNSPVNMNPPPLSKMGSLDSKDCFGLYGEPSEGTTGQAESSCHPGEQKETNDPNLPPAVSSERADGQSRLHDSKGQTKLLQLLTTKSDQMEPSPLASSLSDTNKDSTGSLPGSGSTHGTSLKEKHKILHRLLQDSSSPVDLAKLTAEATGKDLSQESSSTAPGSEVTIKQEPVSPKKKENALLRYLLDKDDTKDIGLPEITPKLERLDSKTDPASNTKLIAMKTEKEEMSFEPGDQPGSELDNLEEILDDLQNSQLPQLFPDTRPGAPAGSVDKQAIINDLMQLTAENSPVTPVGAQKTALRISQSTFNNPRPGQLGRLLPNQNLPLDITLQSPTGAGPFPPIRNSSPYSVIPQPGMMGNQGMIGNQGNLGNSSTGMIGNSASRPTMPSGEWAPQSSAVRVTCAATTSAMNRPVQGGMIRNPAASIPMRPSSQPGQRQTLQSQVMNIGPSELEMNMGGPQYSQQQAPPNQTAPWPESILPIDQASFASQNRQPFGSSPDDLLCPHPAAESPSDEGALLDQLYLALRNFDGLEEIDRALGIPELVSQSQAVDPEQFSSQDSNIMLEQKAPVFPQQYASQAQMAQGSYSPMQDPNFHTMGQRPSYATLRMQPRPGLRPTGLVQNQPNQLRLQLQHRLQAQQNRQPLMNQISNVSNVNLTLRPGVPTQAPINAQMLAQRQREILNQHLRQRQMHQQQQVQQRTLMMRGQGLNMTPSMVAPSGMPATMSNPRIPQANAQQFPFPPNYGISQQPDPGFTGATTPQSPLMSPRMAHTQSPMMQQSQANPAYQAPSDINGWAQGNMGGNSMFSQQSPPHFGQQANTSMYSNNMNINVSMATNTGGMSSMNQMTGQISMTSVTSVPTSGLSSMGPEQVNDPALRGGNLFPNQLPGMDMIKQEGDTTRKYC

SMILES | inhibition [1] | inhibition [2]
O=C(NCCCN1CCOCC1)c1cc(-c2ccc(Br)cc2)on1 | -7.7% | 13.1%
CN(Cc1ccc(OC(F)F)cc1)C(=O)c1ccc(S(=O)(=O)N(C)c2ccccc2)cc1 | -22.2% | -12.8%
Nc1ncc([N+](=O)[O-])c(Oc2ccccc2F)n1 | -7% | -16.8%
N/C(=N\OC(=O)c1ccc2ccccc2c1)c1ccccn1 | -38.3% | -34.3%
CC(C)c1nnc(NC(=O)c2nc(S(=O)(=O)Cc3ccccc3F)ncc2Cl)s1 | 16.4% | 48% (active)
CC(=O)Nc1ccc(NC(=O)c2nc(S(=O)(=O)Cc3cccc(C)c3)ncc2Cl)cc1 | 21.6% | 50.8% (active)
CC1=CC(C)(C)N(S(=O)(=O)c2ccc(C)cc2)c2ccc(C)cc21 | 0.6% | -5.7%
COc1ccc(NS(=O)(=O)c2ccc(OC)c(N(C)S(=O)(=O)c3ccc(Cl)cc3)c2)cc1 | 17.3% | 31.2%
CN=C1CC(SC)=C1c1ccc(C)cc1 | -10.3% | 1.69%
COc1ccccc1/C=C1\SC(=S)N(CCC(=O)NCCCn2ccnc2)C1=O | -0.06% | 1.79%
Cc1ccc(NC(=O)c2ccc(NC(=O)C3CCCCC3C(=O)O)cc2)cc1 (stereo unspecified) | -56% | -17.6%
CN(C)c1ccc(CCc2ccc(N)cc2)cc1 | 12.3% | 57.2% (active)
CC(C)=CCC[C@@]1(C(=O)O)[C@H]2CC=C(CO)[C@@H]1CC/C(C)=C/CC/C(C)=C/C2 | 14.6% | 17.2%
CCCNC(=O)C[C@H]1C[C@H]2c3cc(NC(=O)Nc4ccc(F)cc4)ccc3O[C@H]2[C@@H](CO)O1 | 4.81% | -7.94%
Cc1nnc(NC(=O)c2nc(S(=O)(=O)Cc3ccccc3C)ncc2Cl)s1 | 42% (active) | 49.7% (active)
Cc1ccc(NC(=O)C2CCC(C(C)(C)C)CC2)cc1S(=O)(=O)N1CCOCC1 (stereo unspecified) | 3.84% | 12.3%
Cc1ccc(NC(=O)CSc2ncnc3ccccc23)cc1S(=O)(=O)N1CCCCCC1 | 12.7% | 20.7%
COc1ccc(-c2nnn(CC(=O)N(Cc3cccs3)C(C)C(=O)NCCC(C)C)n2)cc1OC (stereo unspecified) | -10.9% | 9.41%
CC(=O)C1C(=O)c2c(cccc2[N+](=O)[O-])C1=Nc1cccc(Cl)c1 (stereo unspecified) | -60.3% | -35.9%

SMILES | inhibition [1] | inhibition [2]
CCCCN1C[C@@H](COCc2ccccc2)Oc2cc(F)ccc2S1(=O)=O | -1.24% | 11.9%
COc1cccc(NC(=O)c2cc(Cl)nnc2Cl)c1 | 23.6% | 44%
Cc1ccc(-c2nc(-c3ccccn3)no2)cc1Cl | 11.8% | 34%
O=C1C(N2CCOCC2)=C(n2nnc3ccccc32)C(=O)c2ccccc21 | 43.9% (active) | 34.6%
COc1ccccc1NC(=O)C(C)OC(=O)c1cc2ccccc2[nH]1 (stereo unspecified) | 15.9% | 17.2%
COc1ccc(NC(=O)C2(C)Cc3c(-c4cccc(NC(C)=O)c4)ccnc3O2)cc1 (stereo unspecified) | -10.6% | 1.6%
CCCCSc1nc(C)cc(SCC(=O)N/N=C/c2cccc(OC)c2O)n1 | -16.2% | 22.5%
CC(C)C(=O)Nc1cccc2nsnc12 | -7.28% | 5.54%
CCOC(=O)Cc1csc(N/N=C/c2ccc(C(F)(F)F)cc2)n1 | -7.46% | 44.6%
Cc1oc(-c2cccc3ccccc23)nc1CN1CCN(c2ncnc3ccccc23)CC1 | -22.1% | 5.63%
CC(C)(C)c1ccc(Cn2c(=O)cnc3ccccc32)cc1 | 22.6% | 56.7% (active)
O=C(O)CCC(=O)Nc1cccc(-c2csc(-c3ccccc3)n2)c1 | 47.1% (active) | 34.6%
CC(C)(C)c1ccc(C(=O)Nc2ccc(NC(=O)C(=O)O)cc2)o1 | -30% | -15.8%
COc1cc(NC(=O)COC(=O)c2[nH]c(C)c(C(C)=O)c2C)cc(OC)c1 | 9.16% | 15.2%
Cc1ccc(C(=O)NC(=S)Nc2ccc(-c3cc4ccccc4oc3=O)cc2)c(C)c1 | -3.58% | 19.5%
NCCN1C(=O)S/C(=C\c2ccc3c(c2)OCO3)C1=O | 44% (active) | 56.6% (active)
COc1cc(CNS(=O)(=O)c2ccc3c(c2)CC(C)N3C(=O)C2CCC2)cc(OC)c1OC (stereo unspecified) | 5.37% | 29.3%
COc1ccc2nc(Sc3c([N+](=O)[O-])nc(C)n3Cc3ccccc3)[nH]c2c1 | 13.1% | 37.8%
Cc1ccc(C)c(N2CCN(C(=O)c3ccc4c(c3)c(C)c(C)n4C)CC2)c1 | -28.6% | 3.19%
